Measurements published in PubChem BioAssay AID588727 (Southern Research Specialized Biocontainment Screening …, 2011).
In all, about 350,000 compounds went through this assay and about 450 (0.13%) were called active. No rule for the calls is given here. Only a sample is shown. Potency and affinity values are given separately.

Test: inhibitors of VEEV TC-83 cytopathic effect, confirmation, Vero cells (AID 588727)
Conditions: VEEV TC-83 cytopathic effect inhibition, at 20 µM
[1] = stronger effect = higher value unless noted
[2] = measured here: 10K pilot screen inhibition, stronger effect = higher value

In the case of `O=C(NCCN1CCOCC1)c1ccc(/C=C2\Sc3ccccc3N(Cc3ccccc3F)C2=O)cc1`, the inhibition [1] is reported as 10.8% (inactive).

In the case of `COc1ccccc1N1CCN(C(=S)Nc2ccccc2)CC1`, the inhibition [1] is reported as 1.3% (inactive).

For `CC(C)Oc1ccc(Cl)cc1Nc1nc(NCCO)nc(N2CCCC2)n1`, the inhibition (stronger effect = higher value) was 4.93% (inactive) and the inhibition [2] was 4.53%.

For `Cc1ccc(NC(=O)CN2C(=O)NC3(CCCc4ccccc43)C2=O)c([N+](=O)[O-])c1` (stereo not drawn), the inhibition [1] was 1.12% (inactive).

In the case of `Cc1ccccc1NS(=O)(=O)c1nnc(NC(=O)c2ccccc2F)s1`, the inhibition (stronger effect = higher value) is reported as 1.96% (inactive) and the inhibition [2] is reported as 3.31%.

For `CC1(C)CC(=O)C=C(/C=C/c2ccccc2)C1`, the inhibition [1] was 0.62% (inactive).

In the case of `C(=C\c1ccncc1)/c1ccccc1`, the inhibition [1] is reported as 0.98% (inactive).

For `Cc1ccnc(SCc2cc(=O)c(OC(=O)c3cc([N+](=O)[O-])ccc3Cl)co2)n1`, the inhibition [1] was 0.24% (inactive).

In the case of `CCOC(=O)c1sc(=S)sc1SCc1cccc(C(F)(F)F)c1`, the inhibition [1] is reported as “inactive”.

For `O=S1(=O)C=C(SCc2ccc(F)cc2)Nc2ccccc21`, the inhibition [1] was “inactive”.

With `CCCc1c(C(=O)Nc2ccc(F)cc2)cnn1-c1ccccc1` the inhibition [1] was 7.43% (inactive).

In the case of `CCCc1c(NC(=O)Nc2ccc(F)cc2)cnn1-c1ccc(Cl)cc1`, the inhibition [1] is reported as 3.23% (inactive).

For `CCCc1c(C(=O)NNc2cccc(Cl)c2)cnn1-c1ccccc1`, the inhibition [1] was 2.24% (inactive).

For `CCCc1c(C(=O)Nc2ccc(F)cc2F)cnn1-c1ccccc1`, the inhibition [1] was “inactive”.

In the case of `CC(Sc1nc2ncc(Cl)cc2[nH]1)C(=O)c1c(N)n(C)c(=O)n(C)c1=O` (stereo not drawn), the inhibition [1] is reported as 10.7% (inactive).

With `Cn1ncc2c(=O)[nH]cnc21` the inhibition [1] was 0.51% (inactive).

With `CC(=O)Nc1ccc(S(=O)(=O)N(C)CC(=O)OCC(=O)N(CC(C)C)C2CCS(=O)(=O)C2)cc1` (stereo not drawn) the inhibition [1] was 6.9% (inactive).

With `COc1ccc(NC(=O)CN(C)C(=O)c2cn(-c3ccccc3)nc2-c2cccnc2)cc1` the inhibition [1] was 6.98% (inactive).

With `CSCCC(NS(=O)(=O)c1ccc(Cl)cc1)C(=O)OCC(=O)NC12CC3CC(CC(C3)C1)C2` (stereo not drawn) the inhibition [1] was 2.38% (inactive).

For `O=C1Nc2ccccc2C1(O)c1ccccc1O` (stereo not drawn), the inhibition [1] was 0.23% (inactive).

For `COc1c(NC(C)=O)c2c(c([N+](=O)[O-])c1OC)C(=O)OC2`, the inhibition [1] was 0.9% (inactive).

With `COc1cc2c(O)c3c(c(-c4ccc5c(c4)OCO5)c2cc1OC)C(=O)OC3` the inhibition [1] was 8.81% (inactive).

For `O=S(=O)(NCc1ccccc1Cl)c1ccc(-n2cnnn2)cc1`, the inhibition [1] was 1.99% (inactive).

With `CCC(=O)NC(=S)NNC(=O)c1ccc(OC)cc1` the inhibition [1] was 3.83% (inactive).

For `C=CCNC(=S)NNC(=O)c1ccc(OCCC)cc1`, the inhibition [1] was 1.27% (inactive).

With `CCCOc1ccc(C(=O)NNC(=S)NC(=O)c2ccccc2)cc1` the inhibition [1] was 7.4% (inactive).

With `CCCCC(=O)NC(=S)NNC(=O)c1ccc(OC)cc1` the inhibition [1] was 11% (inactive).

With `CCCn1c(N)c(C(=O)CSc2nnc(N)s2)c(=O)[nH]c1=O` the inhibition [1] was 8.01% (inactive).

For `CCC1(CC)NC(=O)N(CC(=O)Nc2ccc(C)cc2C)C1=O`, the inhibition [1] was 1.89% (inactive).

With `Cc1cn([C@H]2C[C@H](O)[C@@H](CNC(=O)[C@@H]3CCCN3Cc3ccccc3)O2)c(=O)[nH]c1=O` the inhibition [1] was 1.26% (inactive).

In the case of `COCC(=O)N1CCCC(C(=O)c2ccc(-c3ccccc3)c(F)c2)C1` (stereo not drawn), the inhibition [1] is reported as 3.71% (inactive).

For `COc1cc(/C=C/C(=O)c2ccc(NS(=O)(=O)c3ccc(C)cc3)cc2)ccc1OC(F)F`, the inhibition [1] was 42.9% (inactive).

With `COc1cc(OC)c(OC)cc1/C=C/C(=O)c1ccc(NS(=O)(=O)c2ccc(C)cc2)cc1` the inhibition [1] was 6.43% (inactive).

In the case of `COCCNC(=O)CCCn1c(=O)c2cc(OC)c(OC)cc2n(CC(=O)Nc2ccccc2OC)c1=O`, the inhibition [1] is reported as 1.37% (inactive).

In the case of `O=C(CCc1ccccc1)N1CCN(c2ccc(Cl)cc2)CC1`, the inhibition [1] is reported as 0.61% (inactive).

With `CCCN(CCC)CCCNC(=O)c1ccc2c(Cl)c3c(nc2c1)CCC3` the inhibition [1] was “inactive”.

For `CCCCN(CC)CCNC(=O)c1ccc2c(Cl)c3c(nc2c1)CCC3`, the inhibition [1] was “inactive”.

With `COc1cc2cc(C(=O)N/N=C/c3ccc(F)cc3)[nH]c2cc1OC` the inhibition [1] was 2.5% (inactive).

In the case of `CCN1CCN(c2cc(C)c3cc(NC(=S)N4CCN(c5ccc(F)cc5)CC4)ccc3n2)CC1`, the inhibition [1] is reported as 0.9% (inactive).

For `Cc1nn(Cc2cccc(C(=O)O)c2)c(C)c1[N+](=O)[O-]`, the inhibition [1] was 1.46% (inactive).

With `O=C(Nc1ccccc1SCC1CSc2nc3ccccc3c(=O)n21)c1ccccc1` (stereo not drawn) the inhibition [1] was 7.04% (inactive).

In the case of `O=C(Nc1ccccc1SCC1CSc2nc3ccccc3c(=O)n21)c1ccccc1Cl` (stereo not drawn), the inhibition [1] is reported as 13.7% (inactive).

With `Nc1ccccc1SCC1CSc2nc3ccccc3c(=O)n21` (stereo not drawn) the inhibition [1] was 1.18% (inactive).

With `O=c1c2ccccc2nc2n1C(CSc1ccccc1)CS2` (stereo not drawn) the inhibition [1] was 1% (inactive).

In the case of `CC(NC(=O)Cn1c(=O)[nH]c2ccsc2c1=O)C12CC3CC(CC(C3)C1)C2` (stereo not drawn), the inhibition [1] is reported as 4.05% (inactive).

With `O=C(N/N=C/c1ccc(F)cc1)c1cc(-c2ccc3c(c2)OCO3)n[nH]1` the inhibition [1] was 3.22% (inactive).
